# According to a collection of fitness landscapes (doi:10.1126/science.1257360):
# Over roughly 140,000 sequences, “enrichment ratio after two sorts for PhoP signalling” has its median near 0; the highest 2% begin near 11. This excerpt belongs to a sample that is enriched for the highest values.
# B1: PhoQ; a variant is named by its letters at X, in order, P23837 (parent)
# chain: MKKLLRLFFPLSLRVRFLLATAAVVLVLSLAYGMVALIGYSVSFDKTTFRLLRGESNLFYTLAKWENNKLHVELPENIDKQSPTMTLIYDENGQLLWAQRDVPWLMKMIQPDWLKSNGFHEIEADVNDTSLLLSGDHSIQQQLQEVREDDDDAEMTHSVAVNVYPATSRMPKLTIVVVDTIPVELKSSYMVWSWFIYVLSANLLLVIPLLWVAAWWSLRPIEALAKEVRELEEHNRELLNPATTRELTSLVRNLNRLLKSERERYDKYRTTLTDLTHSLKTPLXXLQXXLRSLRSEKMSVSDAEPVMLEQISRISQQIGYYLHRASMRGGTLLSRELHPVAPLLDNLTSALNKVYQRKGVNISLDISPEISFVGEQNDFVEVMGNVLDNACKYCLEFVEISARQTDEHLYIVVEDDGPGIPLSKREVIFDRGQRVDTLRPGQGVGLAVAREITEQYEGKIVAGESMLGGARMEVIFGRQHSAPKDE
# Variants of: B1
# Assay: enrichment ratio after two sorts for PhoP signalling (ratio (wild type AVST 3.29)); higher = more functional
# Settings: with PhoP (E. coli)
row,Variant,enrichment ratio
1,WYQF,≤ 0.25
2,EELG,≤ 0.25
3,IKSA,≤ 0.25
4,AVVT,0.37
5,QMRR,≤ 0.25
6,ILWV,≤ 0.25
7,GWVK,≤ 0.25
8,ANDK,≤ 0.25
9,AYLI,0.332
10,ANLI,23.1
11,PDDN,≤ 0.25
12,VNIK,≤ 0.25
13,TWLY,≤ 0.25
14,IICF,0.792
15,TICL,1.53
16,TICA,12.3
17,TICE,≤ 0.25
18,TICV,6.14
19,TICI,2.26
20,TICS,13
21,IKEC,≤ 0.25
22,LHYP,≤ 0.25
23,KVDK,≤ 0.25
24,GITC,8.58

row,Variant,enrichment ratio
1,TNSC,17.3
2,TNSI,15.8
3,GIFC,≤ 0.25
4,MNSC,≤ 0.25
5,LNSS,≤ 0.25
6,GISC,11.8
7,MNSS,0.46
8,TNCA,8.8
9,TNSK,≤ 0.25
10,TNSR,≤ 0.25
11,TNSS,13.1
12,IKVK,≤ 0.25
13,LLGD,≤ 0.25
14,MVLD,≤ 0.25
15,RQIY,≤ 0.25
16,GQSC,≤ 0.25
17,GTSC,≤ 0.25
18,GNSC,12.1
19,WNPE,≤ 0.25
20,EPTS,≤ 0.25
21,SQPA,≤ 0.25
22,VECT,12
23,TCCT,7.4
24,NECT,14.1

row,Variant,enrichment ratio
1,HELT,≤ 0.25
2,IQCT,≤ 0.25
3,YWCT,≤ 0.25
4,EECT,≤ 0.25
5,QECT,6.99
6,HEAT,≤ 0.25
7,VFCT,≤ 0.25
8,IECT,16.6
9,HECT,26.3
10,REDM,≤ 0.25
11,DVPV,≤ 0.25
12,MSTY,2.56
13,SPFN,≤ 0.25
14,ACHR,≤ 0.25
15,MCHQ,≤ 0.25
16,FMEW,≤ 0.25
17,ERFY,≤ 0.25
18,LRPR,≤ 0.25
19,LISC,≤ 0.25
20,HMCL,2.41
21,SEMT,20
22,STLA,10.9
23,KYMT,≤ 0.25
24,QEMT,5.12

row,Variant,enrichment ratio
1,SRMT,0.372
2,SPLT,≤ 0.25
3,SWMT,≤ 0.25
4,SLMT,≤ 0.25
5,STLT,12.3
6,SQMT,22.7
7,STMT,16.6
8,SIMT,7.68
9,INDV,≤ 0.25
10,LNTQ,≤ 0.25
11,PDCH,≤ 0.25
12,PGNF,≤ 0.25
13,DWKT,≤ 0.25
14,EFCG,≤ 0.25
15,KSIH,≤ 0.25
16,KPAG,≤ 0.25
17,LQSG,≤ 0.25
18,EPRQ,≤ 0.25
19,TQPT,≤ 0.25
20,WMMI,≤ 0.25
21,IPNH,≤ 0.25
22,PVYK,≤ 0.25
23,SMRM,≤ 0.25
24,TLQM,15.4

row,Variant,enrichment ratio
1,DWQM,≤ 0.25
2,KAQM,≤ 0.25
3,SGQM,14.7
4,RGQM,≤ 0.25
5,TQQM,17.5
6,FQQM,≤ 0.25
7,LAQM,≤ 0.25
8,SMGM,5.78
9,SGQK,≤ 0.25
10,SMQM,20.4
11,IDFL,≤ 0.25
12,SWLW,≤ 0.25
13,FYKC,≤ 0.25
14,FEKG,≤ 0.25
15,DDSK,≤ 0.25
16,RTPK,≤ 0.25
17,TQKM,≤ 0.25
18,MGAV,5.2
19,YTQM,≤ 0.25
20,LTQM,≤ 0.25
21,FSQM,≤ 0.25
22,KSQM,≤ 0.25
23,FCQM,≤ 0.25
24,TSQM,24

row,Variant,enrichment ratio
1,KYQM,≤ 0.25
2,SCQM,30.8
3,SRQM,≤ 0.25
4,TTQM,12.5
5,SPQM,≤ 0.25
6,STQM,12.8
7,RPSF,≤ 0.25
8,GPMM,≤ 0.25
9,AHKW,≤ 0.25
10,PCPS,≤ 0.25
11,AQDI,≤ 0.25
12,SLQM,7.14
13,SAQM,8.97
14,SQQM,15.9
15,HIPP,≤ 0.25
16,TDCL,1.96
17,KHNK,≤ 0.25
18,YPTR,≤ 0.25
19,YCAA,≤ 0.25
20,QRSN,≤ 0.25
21,QGSN,20.2
22,QASN,11.4
23,FFSN,≤ 0.25
24,KASG,≤ 0.25

row,Variant,enrichment ratio
1,QRSG,≤ 0.25
2,NASN,≤ 0.25
3,FVSN,≤ 0.25
4,QASG,17.4
5,GMMP,≤ 0.25
6,DWWS,≤ 0.25
7,RCNY,≤ 0.25
8,NNFP,≤ 0.25
9,QNYN,≤ 0.25
10,NSYV,≤ 0.25
11,AVPN,≤ 0.25
12,FCMQ,1.02
13,TSDG,0.59
14,YTDG,≤ 0.25
15,FFDG,≤ 0.25
16,QVDG,30.4
17,PVDG,≤ 0.25
18,KSDG,≤ 0.25
19,QSDG,11.8
20,QTDG,13.5
21,TVDG,≤ 0.25
22,QGDG,11.8
23,FCDG,≤ 0.25
24,FTDG,≤ 0.25

row,Variant,enrichment ratio
1,LTLA,≤ 0.25
2,HNKA,≤ 0.25
3,AFKV,≤ 0.25
4,RRQL,≤ 0.25
5,RSSV,≤ 0.25
6,VLVH,≤ 0.25
7,TVDW,≤ 0.25
8,MEFH,4.99
9,TEFC,14.4
10,TEFN,18.2
11,TEFA,11.3
12,TEFQ,8.52
13,TEFS,10.9
14,QEFN,3.01
15,TEFH,12.1
16,MEFN,7.67
17,TEFP,≤ 0.25
18,TEFI,9.19
19,QEFH,≤ 0.25
20,GKHH,≤ 0.25
21,NVPN,≤ 0.25
22,VKNT,≤ 0.25
23,GVCV,3.13
24,AWFR,≤ 0.25

row,Variant,enrichment ratio
1,RMDG,≤ 0.25
2,DDGS,≤ 0.25
3,LMRD,≤ 0.25
4,FKNL,≤ 0.25
5,FPYE,≤ 0.25
6,HPWR,≤ 0.25
7,WNMS,≤ 0.25
8,NTFG,≤ 0.25
9,MEFG,5.56
10,TEFG,19
11,NEFG,≤ 0.25
12,WVYE,≤ 0.25
13,PMID,≤ 0.25
14,ANCG,26.6
15,AHCG,15.3
16,NHCG,≤ 0.25
17,VHCG,≤ 0.25
18,TDCG,13.4
19,FDCG,≤ 0.25
20,PGCG,≤ 0.25
21,KDCG,≤ 0.25
22,AKCG,2.88
23,TGCG,24.4
24,ADCG,1.58

row,Variant,enrichment ratio
1,RGCG,≤ 0.25
2,AIDP,≤ 0.25
3,IFDW,≤ 0.25
4,PKQC,≤ 0.25
5,DRKW,≤ 0.25
6,LGNW,≤ 0.25
7,FFWM,≤ 0.25
8,FMLS,≤ 0.25
9,ADIG,≤ 0.25
10,ANIG,29.2
11,AHIG,≤ 0.25
12,REKI,≤ 0.25
13,KRHD,≤ 0.25
14,LMWD,≤ 0.25
15,GYLH,≤ 0.25
16,GYLG,≤ 0.25
17,GEKA,≤ 0.25
18,GETH,≤ 0.25
19,GELG,22.4
20,GELF,9.93
21,GENS,≤ 0.25
22,GETK,≤ 0.25
23,GETI,11.6
24,GELH,11.9

row,Variant,enrichment ratio
1,GETC,3.51
2,GELM,15.9
3,HGYA,≤ 0.25
4,STTP,≤ 0.25
5,YKHK,≤ 0.25
6,SYEL,≤ 0.25
7,TAIS,0.325
8,NLWP,≤ 0.25
9,RDCA,≤ 0.25
10,EMPC,≤ 0.25
11,PMHF,≤ 0.25
12,DDQI,≤ 0.25
13,PLHV,≤ 0.25
14,KPNT,≤ 0.25
15,RISY,≤ 0.25
16,GELA,18.1
17,GEWI,≤ 0.25
18,GELS,8.59
19,ASCY,0.505
20,LYCM,≤ 0.25
21,SGIV,7.69
22,ANIQ,11
23,HVDI,≤ 0.25
24,WNPW,≤ 0.25

row,Variant,enrichment ratio
1,TEYY,10.3
2,TECI,2.38
3,TECG,15.7
4,TEGQ,≤ 0.25
5,NECG,≤ 0.25
6,TECA,0.528
7,NECQ,≤ 0.25
8,NEAI,≤ 0.25
9,TECS,26.8
10,TEAI,20.4
11,TEEG,9.76
12,TECQ,12.3
13,KAWS,≤ 0.25
14,GAMP,≤ 0.25
15,KTEG,≤ 0.25
16,STDK,≤ 0.25
17,AAVN,≤ 0.25
18,KDFG,≤ 0.25
19,QECV,8.7
20,MECW,≤ 0.25
21,TECV,22.2
22,NECW,≤ 0.25
23,TECW,37.6
24,TPKM,≤ 0.25

row,Variant,enrichment ratio
1,LMLV,≤ 0.25
2,GRQP,≤ 0.25
3,FEMD,≤ 0.25
4,FEMW,≤ 0.25
5,VCMI,17.6
6,VYMI,≤ 0.25
7,FEMI,13
8,KCMI,≤ 0.25
9,FTMI,13.1
10,FCMI,33.7
11,FTPA,0.426
12,NSMI,2.19
13,FCMS,≤ 0.25
14,YTMI,6.21
15,PKDI,≤ 0.25
16,LYLD,≤ 0.25
17,HNKV,≤ 0.25
18,VKIK,≤ 0.25
